Screens from PubChem.
The sample as a whole holds a higher share of hits than the screen did.
Shiga toxin inh = blocks Shiga toxin action in Vero cells; actives 9.2% (n = 290,000); inhibition, % at 38.7 µM; Vero cells, Shiga toxin protein synthesis inhibition reporter; in the data active = inhibition mostly above about 28%, no sharp cut-off; inactive = mostly below about 43%
Tb PYK inh = blocks Trypanosoma brucei pyruvate kinase; Q57TT1; TbPYK enzyme, Kinase-Glo Plus ATP luminescence, 45 min; Potency, µM (highest dose often 76.8 µM), usual class: inhibitors; actives 0.12% (n = 410,000); AID 624173; note: nearly all actives have a fitted effect of over 50% in size
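Luminescence from Kinase-Glo Plus, added after a 45-minute room-temperature reaction, served as the end-point read-out. The enzyme and substrate were preincubated with compound before ADP (130 uM final) initiated turnover. Concentration-effect curves came from normalized qHTS data.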
RE007 growth inh = less growth of the S. pombe RE007 Vpr strain | S. pombe RE007 Vpr strain, BacTiter-Glo ATP luminescence, 24 h | Potency, µM (titrated, usually from 92.2 µM), actives largely listed as inhibitors | actives 0.21% (n = 360,000) | AID 651644; active = well fitted falling curve with a large enough effect; inconclusive = small, poorly fitted or top-dose-only effect; inactive = no such curve, though single readings can be large or run the other way; note: nearly all actives have a fitted effect of over 50% in size
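Fission yeast RE007 carrying one integrated HIV-1 vpr copy, seeded at OD 0.01 in PMG+AL medium with 23 nL pinned compound. Grown 24 h at 30 degrees; viability read by BacTiter-Glo luminescence after 5 min.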
CHX counter = counter-screen for Shiga toxin inhibitors: cycloheximide protein synthesis inhibition; actives 12% (n = 300,000); max response, %; cell reporter, cycloheximide protein synthesis inhibition counterscreen; in the data active = max response mostly above about 13%, no sharp cut-off; inactive = mostly below about 14%; note: read at 38.3 µM for the half of the compounds with a filed dose
FBPA Giardia inh = Giardia lamblia aldolase inhibition | actives 0.71% (n = 290,000) | AID 2451 | purified Giardia FBPA | Potency, µM (series often up to 59.6 µM), actives largely listed as inhibitors; note: nearly all actives have a fitted effect of over 55% in size
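Giardia FBPA (40 nM reagent) was preincubated 10 min at RT with compound (up to 57.5 uM final), then substrate plus GAPDH/TPI/NAD/arsenate coupling system with diaphorase/resazurin was added; resorufin fluorescence (525/598 nm) was read after 20 min.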
LmPK inhibitor = blocks Leishmania mexicana pyruvate kinase activity; purified LmPK, Kinase-Glo ATP luminescence, 1 h; Q27686; Potency, µM (series often up to 57.5 µM), hits mostly inhibitors; actives 0.37% (n = 290,000)
Target sequence (Q27686 whole entry, looked up): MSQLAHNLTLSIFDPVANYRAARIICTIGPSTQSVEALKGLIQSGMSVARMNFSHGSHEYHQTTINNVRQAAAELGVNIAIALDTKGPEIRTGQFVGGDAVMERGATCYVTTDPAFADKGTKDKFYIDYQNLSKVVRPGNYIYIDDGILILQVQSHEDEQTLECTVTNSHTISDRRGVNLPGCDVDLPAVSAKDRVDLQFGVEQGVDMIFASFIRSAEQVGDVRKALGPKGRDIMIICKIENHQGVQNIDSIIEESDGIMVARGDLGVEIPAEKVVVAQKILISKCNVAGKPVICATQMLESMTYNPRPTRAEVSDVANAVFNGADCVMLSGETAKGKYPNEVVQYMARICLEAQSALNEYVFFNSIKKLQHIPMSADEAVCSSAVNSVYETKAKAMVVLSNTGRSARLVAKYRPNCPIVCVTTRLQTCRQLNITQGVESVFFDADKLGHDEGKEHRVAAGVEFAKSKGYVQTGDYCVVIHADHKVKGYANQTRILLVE
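qHTS format; LmPK 0.1 nM; substrates PEP 0.5 mM and ADP 0.1 mM. One-hour room-temperature incubation, then coupled luciferase luminescence; 0.5 nM enzyme wells mark activation.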
Hits are given with their value; [ ] = remark or other dose. Unless noted, calls come from the whole dose curve; as a rule, active = well fitted curve in the direction sought with a large enough effect; inconclusive = small, poorly fitted or top-dose-only effect, or another doubt; inactive = no such curve, though single readings can be large; an effect the other way counts as inactive or inconclusive.

How did Clc1ccc2c(c1)C1OCCC1C(c1ccco1)N2 (stereo unspecified) do in these assays?
Shiga toxin inh: 66; Tb PYK inh: inactive; RE007 growth inh: inactive; CHX counter: 26; FBPA Giardia inh: inactive; LmPK inhibitor: inconclusive

Results for CCCNC(=O)CCC(=O)N1Cc2cccc(OC)c2Oc2ncccc21 ?
Tb PYK inh: inactive

Results for CCOc1ccc2nc(SCC(=O)c3ccccc3)sc2c1 ?
Shiga toxin inh: 91; Tb PYK inh: inactive; RE007 growth inh: inactive; CHX counter: 43; FBPA Giardia inh: inactive; LmPK inhibitor: inactive

What do the screens show for `CCOC(=O)CC(=O)CSc1nnc(Cn2c(=O)sc3ccccc32)n1C`?
Shiga toxin inh: inactive; Tb PYK inh: inactive; RE007 growth inh: inactive; CHX counter: inactive; FBPA Giardia inh: inactive; LmPK inhibitor: inactive

Results for O=C(Nc1ccc2c(c1)OCO2)C1CCN(C(=O)CSc2ncnc3ccccc23)CC1 ?
Shiga toxin inh: 44.4; Tb PYK inh: inactive; RE007 growth inh: inactive; CHX counter: 34.3; FBPA Giardia inh: inactive; LmPK inhibitor: inactive

Results for COc1ccccc1/C=C/C(=O)N1CCCC1 ?
Shiga toxin inh: inactive; Tb PYK inh: inactive; RE007 growth inh: inactive; CHX counter: 32.7; FBPA Giardia inh: inactive; LmPK inhibitor: inactive

What do the screens show for `COc1ccccc1N(O)C1CC(=O)N(c2ccc(F)cc2)C1=O` (stereo unspecified)?
Shiga toxin inh: 61; Tb PYK inh: inactive; RE007 growth inh: inactive; CHX counter: 32; FBPA Giardia inh: inactive; LmPK inhibitor: inactive

How did COc1ccc(/C=N/NC(=S)Nc2ccccc2[N+](=O)[O-])cc1O do in these assays?
Shiga toxin inh: 62; Tb PYK inh: inactive; RE007 growth inh: inactive; CHX counter: 60; FBPA Giardia inh: inactive; LmPK inhibitor: inactive

What do the screens show for `C#C[C@]1(O)CC[C@H]2C3CCC4=Cc5oncc5CC4(C)C3CCC21C` (stereo partly specified)?
FBPA Giardia inh: inactive

How did CNS(=O)(=O)c1cccc(C(=O)OCC(=O)c2cc(C)n(CC3CCCO3)c2C)c1 (stereo unspecified) do in these assays?
Tb PYK inh: inactive; RE007 growth inh: inactive

What do the screens show for `O=C(COc1ccccc1Cl)NC(=S)Nc1ccccc1N1CCCC1`?
Shiga toxin inh: inactive; Tb PYK inh: inactive; RE007 growth inh: inactive; CHX counter: inactive; FBPA Giardia inh: inactive; LmPK inhibitor: inactive

What do the screens show for `COC(=O)C(C)n1cnc2c(cnn2-c2ccc(Cl)cc2)c1=O` (stereo unspecified)?
Shiga toxin inh: 69; Tb PYK inh: inactive; RE007 growth inh: inactive; CHX counter: 54; FBPA Giardia inh: inactive; LmPK inhibitor: inactive

Results for CC(C)C(Nc1ncnc2c1oc1ccccc12)C(=O)O (stereo unspecified) ?
Shiga toxin inh: inactive; Tb PYK inh: inactive; RE007 growth inh: inactive; CHX counter: inactive; FBPA Giardia inh: inactive; LmPK inhibitor: inactive

Results for CCCOC(=O)c1ccc(NC(=O)C2C3C=CC(O3)C2C(=O)O)cc1 (stereo unspecified) ?
Shiga toxin inh: inactive; Tb PYK inh: inactive; RE007 growth inh: 13µM; CHX counter: 32; FBPA Giardia inh: inactive; LmPK inhibitor: inactive

How did CCC(=O)Nc1nc(-c2ccccc2)ns1 do in these assays?
Shiga toxin inh: 61; RE007 growth inh: inactive[3.69 µM]; CHX counter: 32; FBPA Giardia inh: inactive; LmPK inhibitor: inactive

Results for Cn1c(C(=O)NCCc2c[nH]c3ccccc23)cc2sccc21 ?
Shiga toxin inh: 89; Tb PYK inh: inactive; RE007 growth inh: inactive; CHX counter: 82; FBPA Giardia inh: inactive; LmPK inhibitor: inactive

Results for COC(=O)c1ccccc1NC(=O)CN1CCC(C(=O)c2ccc3c(c2)OCCO3)CC1 ?
Shiga toxin inh: inactive; Tb PYK inh: inactive; RE007 growth inh: inactive; CHX counter: inactive; FBPA Giardia inh: inactive; LmPK inhibitor: inactive

What do the screens show for `COc1ccc(NC(=O)CN(C)C(=O)C(C)Oc2ccc(Br)cc2)cc1` (stereo unspecified)?
Tb PYK inh: inactive; RE007 growth inh: inactive

Results for Cc1ccc(CN(C)C(=O)COc2ccc(S(=O)(=O)N3CCCC3)cc2[N+](=O)[O-])c(C)c1 ?
Tb PYK inh: inactive; RE007 growth inh: inactive

Results for O=C(Nc1cccc2ccccc12)c1ccc2sc([C@@H]3O[C@H](CO)[C@H](O)[C@H](O)[C@H]3O)nc2c1 ?
Tb PYK inh: inactive; RE007 growth inh: inactive[18.4 µM]

How did CCOC(=O)C1CCN(c2nc3ccccc3nc2C(C#N)C(=O)NCCc2ccccc2)CC1 (stereo unspecified) do in these assays?
Shiga toxin inh: inactive; CHX counter: 48.9; FBPA Giardia inh: inconclusive; LmPK inhibitor: inactive

How did NC(=O)COC(=O)c1ccc2noc(-c3ccccc3)c2c1 do in these assays?
Shiga toxin inh: 81; Tb PYK inh: inactive; RE007 growth inh: inactive; CHX counter: 57; FBPA Giardia inh: inactive; LmPK inhibitor: inactive

How did O=C(N/N=C/C(Cl)=C/c1ccccc1)c1ccco1 do in these assays?
Shiga toxin inh: 71; Tb PYK inh: inactive; RE007 growth inh: inactive; CHX counter: 51; FBPA Giardia inh: inactive; LmPK inhibitor: inactive

Results for O=C(Nc1ccc2nc(-c3ccccn3)[nH]c2c1)C1CCCCC1 ?
Shiga toxin inh: 57.5; Tb PYK inh: inactive; RE007 growth inh: inactive; CHX counter: 36.2; FBPA Giardia inh: inactive; LmPK inhibitor: inactive

Results for CC1=C(C(=O)Nc2cccc(C)c2C)C(c2cccs2)NC(=S)N1 (stereo unspecified) ?
Shiga toxin inh: inactive; Tb PYK inh: inactive; RE007 growth inh: inactive; CHX counter: inactive; FBPA Giardia inh: inactive; LmPK inhibitor: inactive

How did O=C(N/N=C/c1ccccn1)c1ccc([N+](=O)[O-])cc1 do in these assays?
Shiga toxin inh: 100; Tb PYK inh: inactive; RE007 growth inh: inactive; CHX counter: 36; FBPA Giardia inh: inconclusive; LmPK inhibitor: inactive

How did CN(C)c1ccc(/C=C/C(=O)c2ccccc2O)cc1 do in these assays?
Shiga toxin inh: inactive; Tb PYK inh: inactive; RE007 growth inh: inactive; CHX counter: 40; FBPA Giardia inh: inactive; LmPK inhibitor: inactive[11.5 µM]

What do the screens show for `Cc1ccc(C(=O)OCC(=O)NCc2cccs2)c(C)c1`?
Shiga toxin inh: 113; Tb PYK inh: inactive; RE007 growth inh: inactive; CHX counter: 41; FBPA Giardia inh: inactive; LmPK inhibitor: inactive

Results for CCCCN(C(=O)c1cccc2c(=O)c(C)c(-c3ccccc3)oc12)c1ccccc1 ?
Shiga toxin inh: inactive; Tb PYK inh: inactive; RE007 growth inh: inactive; CHX counter: inactive; FBPA Giardia inh: inactive; LmPK inhibitor: inactive

How did CC(C)NC(=O)NC(=O)CSc1nnc(-c2c[nH]c3ccccc23)o1 do in these assays?
Shiga toxin inh: inactive; Tb PYK inh: inactive; RE007 growth inh: inactive; CHX counter: inactive; LmPK inhibitor: inactive

How did CN(C1=C(N2CCCCC2)C(=O)c2ccccc2C1=O)c1ccccc1 do in these assays?
Shiga toxin inh: inactive; Tb PYK inh: inactive; RE007 growth inh: inactive; CHX counter: inactive; FBPA Giardia inh: inconclusive; LmPK inhibitor: inconclusive

How did COc1ccc(OC)c(N(CC(=O)NCc2ccccc2)S(=O)(=O)c2ccccc2)c1 do in these assays?
Tb PYK inh: inactive

How did CCCCn1c(=O)c(C(=O)Nc2ccccc2S(N)(=O)=O)c(O)c2ccccc21 do in these assays?
Shiga toxin inh: inactive; Tb PYK inh: inactive; RE007 growth inh: inactive; CHX counter: inactive; FBPA Giardia inh: inactive; LmPK inhibitor: inactive

What do the screens show for `C[C@H](N[C@@H](C)COc1ccccc1)[C@H](O)c1ccc(O)cc1`?
Tb PYK inh: inactive; FBPA Giardia inh: inactive
